Screening data (PubChem)
In the library only some 3.2% were active in any assay of this set; here they are far more common.
H9c2 protect: myocardial damage modulation in H9c2 cells | H9c2 cardiomyocytes, H2O2 injury protection, ATPLite, 2 h | protection from H2O2 cell death, % at 20 µM | hit rate 0.63% among 360,000 | AID 588492;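 active = compounds giving at least 50% protection of heart cells from peroxide-induced death in the single-dose screen, raw or plate-pattern-corrected value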;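 note: 0% = DMSO wells with peroxide and 100% = DMSO wells without peroxide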
FAS TE block: FAS thioesterase (human) inhibition. recombinant FAS-TE, OMFH fluorogenic substrate, fluorescence endpoint. hit rate 0.67% among 360,000. P49327. inhibition, % at 15 µM;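 active = compounds whose normalised, plate-corrected inhibition of enzyme fluorescence in the single-dose primary screen is 50% or more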;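 note: 0% = DMSO with enzyme and 100% = substrate without enzyme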
PfG6PD inh: PfG6PD (Plasmodium falciparum) enzyme inhibition; PfGluPho enzyme, NADPH resazurin-diaphorase fluorescence; inhibition, % at 20 µM; hit rate 0.78% among 350,000; AID 504690;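 active = inhibition reaching at least a set limit at 20 µM in the primary screen, cut at about 59% in these data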;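 note: 0% = DMSO wells with substrate and 100% = DMSO wells lacking glucose-6-phosphate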
CRFBP-R2 block: CRF-BP/CRF-R2 complex antagonism | HEK293 CRF-R2/CRF-BP, CRF-induced calcium fluorescence | inhibition, % at 11.8 µM | hit rate 0.59% among 350,000;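 active = inhibition of the ligand-induced calcium signal above about 50% at the single tested concentration, limit read from the data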
aDG glyco up: alpha-DG glycosylation activation; Pro5-aDG cells, alpha-DG glycosylation AlphaScreen (IIH6); 0% Pro5, 100% B10-LARGE cell signal; activation, % at 10 µM; hit rate 0.22% among 360,000; AID 624168;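 active = activation of at least 8% versus controls, or a plate z-score of at least 8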;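 note: Pro5 are CHO cells carrying HIG-tagged alpha-DG that lacks glycosylation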
CRFR2-BP ag: agonists of human CRF-binding protein/CRF-R2 receptor complex; HEK293 CRF-R2/CRF-BP, calcium dye fluorescence (FLIPR); percent of saturating CRF peptide response; activation, % at 13.2 µM; hit rate 0.46% among 350,000;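 active = activation of at least 50%, plus an integration ratio under a set limit after plate pattern correction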;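 note: plate controls were neutral control wells without compound for no effect and CRF at EC100 for full effect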
The depositor's hits bear a star; / = no result shown.

SMILES | H9c2 protect | FAS TE block | PfG6PD inh | CRFBP-R2 block | aDG glyco up | CRFR2-BP ag
Cc1ccc(S(=O)(=O)N(C)c2c(C)ccc(S(=O)(=O)NC(C)(C)C)c2C)cc1 | 11 | 13 | 17 | -1 | 0 | -2
C=CCN1C(=O)c2cccc3c(Br)ccc(c23)C1=O | 1 | 3 | -2 | 6 | 0 | 3
Oc1cccc2ccc(/C=C/c3ccccc3Br)nc12 | 22 | 15 | -5 | -2 | 0 | 3
CN(C)c1ccc(/C=C(/NC(=O)c2ccccc2)C(=O)N2CCCC2)cc1 | -2 | -15 | 29 | -17 | 0 | 9
CCOc1ccc(OCCSc2nc(N)cc(=O)[nH]2)cc1 | -10 | 0 | -11 | 59* | 0 | 2
Cc1cccc(N/C(N)=N/c2nc(C)cc(C)n2)c1 | -2 | -12 | 3 | -53 | 0 | 81*
O=[N+]([O-])c1ccc(O)c(/C=N/Nc2ccccn2)c1 | 26 | 8 | -43 | -6 | 1 | 3
CC(=O)Nc1ccc(Sc2ncccc2C(=O)Nc2ccc(OC(F)(F)F)cc2)cn1 | 5 | -11 | -17 | -59 | 0 | 130*
COc1ccc(C2=CC(c3ccc(Cl)cc3)n3cnnc3N2)cc1OC (stereo unspecified) | 10 | -5 | 3 | -49 | 0 | 80*
O=C(NN1CCN(Cc2ccccc2Cl)CC1)c1ccc(Br)cc1 | -14 | -4 | 2 | 3 | 0 | 7
CC(=O)Nc1cccc(-c2cc(NC(C)=O)c3ncc(-c4cccc(C(C)=O)c4)n3c2)c1 | 59* | -1 | / | / | 0 | /
CCN(CC)c1ccc2cc(S(=O)(=O)c3ccc(Cl)cc3)c(=O)oc2c1 | -3 | -18 | 12 | -83 | 2 | 118*
COc1ccc(-c2ccc3c(c2)O[C@H](CN(C)C(=O)Nc2ccccc2F)[C@@H](C)CN([C@H](C)CO)S3(=O)=O)cc1 | 14 | 8 | 14 | 19 | 0 | 0
O=S(=O)(NC1CCCCC1N1CCN(c2ccccc2F)CC1)c1ccc(Cl)cc1 (stereo unspecified) | -11 | 29 | -5 | -66 | 0 | 93*
CCCCC[C@@H]1C=C(C(=O)O)[C@H](c2cccc(C)c2)N1S(=O)(=O)c1ccc(C)cc1 | 8 | 4 | -25 | 60* | 0 | -2
COc1cc(OC)c(-c2c3cc(O)c(=O)cc-3oc3cc(O)c(O)cc23)cc1OC | 6 | -189 | -91 | -138 | 0 | 171*
O=c1c2ccccc2ncn1-c1ccc(Cl)cc1 | 2 | -1 | -13 | -1 | 0 | -2
Cc1[nH]c2ccc(C(=O)Nc3ccncc3)cc2c1C | -2 | -6 | 53 | -7 | 1 | 1
COC(=O)C1=C(C)N(CCc2ccc(OC)cc2)C(=O)C1 | 100* | -3 | -12 | 8 | 0 | 3
COC(=O)Cn1c(=O)oc2ccc(C)cc21 | 2 | -5 | 0 | 6 | 0 | 0
O=C(CNc1ccccc1)N/N=C/c1ccc2c(c1)OCO2 | 0 | 0 | 19 | -12 | 0 | -1
COc1ccc(N=c2ssnc2Cl)cc1 | 1 | -2 | 83* | -11 | 0 | 3
CCCS(=O)(=O)NC(=O)C1(C)CCCN(C(=O)COCc2ccccc2)C1 (stereo unspecified) | 1 | -7 | / | / | 0 | /
COc1ccc2nc(NC(=O)C3CCN(S(=O)(=O)c4cccs4)CC3)sc2c1 | 0 | 41 | 10 | -12 | 1 | -2
COc1ccc(S(=O)(=O)N(CCCN2CCCC2=O)Cc2cc3cc(C)c(C)cc3[nH]c2=O)cc1 | 47* | -8 | -2 | -24 | 0 | -2
SMILES | H9c2 protect | FAS TE block | PfG6PD inh | CRFBP-R2 block | aDG glyco up | CRFR2-BP ag
CN(CC(=O)Nc1ccc(Cl)c(C(F)(F)F)c1)C(=O)C1CC(=O)N(C2CCCC2)C1 (stereo unspecified) | -12 | 9 | -4 | -16 | 0 | -1
OC1(c2cccc(C(F)(F)F)c2)CCN(CCN2CCCCC2)CC1 | 3 | -13 | -14 | 0 | 0 | -1
O=C(Cn1nc(CNc2ccc(Cl)cc2)[n+]2c1CCCCC2)c1ccc(Br)cc1 | -6 | 3 | -5 | 55* | 0 | -3
COc1ccc(OC)c(S(=O)(=O)N2c3ccccc3CC2C)c1 (stereo unspecified) | -2 | 18 | 7 | 53* | 0 | -2
Cc1ccc(S(=O)(=O)NCc2ccc(C(=O)N3CCN(c4ccccn4)CC3)cc2)cc1 | 16 | -2 | 5 | -14 | 0 | -1
O=C(NC1CCCCC1)c1sc(=S)n2c1[nH]c(=O)c1ccccc12 | -12 | 29 | 48 | 16 | 0 | 29
COc1ccc(CNC(=O)c2cc(=O)c3cc(C)cc(C)c3o2)cc1 | -4 | 14 | -9 | 3 | 0 | -5
Cc1ccc2oc(=O)c(/C=C(\O)c3ccco3)nc2c1 | 3 | -7 | 6 | -54 | 0 | 147*
CCC(C)NS(=O)(=O)c1ccc(OCC(=O)NCc2ccccn2)cc1 (stereo unspecified) | 0 | -5 | -24 | 51* | 0 | 14
O=C(/C=C/c1cn(CC(O)CN2CCCCC2)c2ccccc12)c1cccs1 (stereo unspecified) | -7 | -31 | 12 | -80 | -1 | 63*
Cc1ccc(C(=O)Nc2nc(-c3ccccn3)cs2)s1 | 59* | 4 | 6 | -4 | 2 | 1
CCOC(=O)C1(CC)Oc2ccccc2C(c2ccc(OC)cc2)=C1C(=O)OC (stereo unspecified) | -11 | 15 | 7 | 11 | 0 | 2
COc1ccc(NS(=O)(=O)c2cc([N+](=O)[O-])ccc2N/N=C/c2c(C)[nH]c3ccccc23)cc1 | 3 | 12 | 5 | -42 | 0 | 51*
CCc1cc(C(=O)N2CCN(C(=O)c3ccccc3)CC2)sc1C | -2 | -4 | -1 | 5 | 0 | 2
C/C(=N/O)c1ccccn1 | 3 | -2 | -2 | 8 | 0 | -1
CCCCNc1nnc(SCC(=O)c2c[nH]c3ccccc23)s1 | -4 | -14 | 25 | -56 | 0 | -1
O=C(Nc1ccccc1)c1nc[nH]c1C(=O)NCCNC(=O)c1[nH]cnc1C(=O)Nc1ccccc1 | 52* | -8 | 9 | -5 | 0 | -2
CN(C)S(=O)(=O)Oc1ccc(Cl)cc1C(=O)Nc1ccc(F)cc1F | -4 | -1 | 13 | 4 | 0 | 0
CCC1(c2ccccc2)NC(=O)N(CC(=O)Nc2ccc(OC)nc2)C1=O (stereo unspecified) | 5 | -36 | -9 | -62 | 0 | 93*
CC(=O)Nc1ccc(/C(C)=N/Nc2nc(Nc3cccc4ccccc34)nc(N3CCOCC3)n2)cc1 | 63* | 8 | 23 | -42 | 0 | 1
CN(CC(=O)Nc1ccc(Cl)c(C(F)(F)F)c1)C(=O)CCc1nc2ccccc2c(=O)[nH]1 | 49 | -5 | -13 | -2 | 0 | 2
